The results in this text go back to PubChem BioAssay (EPA / NIEHS).

For orientation: AC50 means the midpoint of the concentration-response curve, whichever way the signal moves.

Several values for one entry are separate records, joined by “and”; a condition that tells them apart may be missing. Equal entries are not always repeated. Results filed as inconclusive are left out. More than one record can exist for a structure, and the calls need not agree. Activity calls are given as the source filed them. The calls were made as follows, unless noted: active = hit-call score of the fitted dose curve at least 0.9, where 1 is the maximum; inconclusive = response in the unintended direction; inactive = score below 0.9.

Assay [1] deals with Agonist Androgen Response Element (ARE), AR (gene 367) (UniProt P10275). Nature of the assay: OT_AR_ARELUC_AG_1440: Odyssey Thera (OT) 24-hour CHO-K1 Luciferase Assay for Agonist Androgen Response Element (ARE) (AID 2283379). The procedure, abridged: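 Agonist mode, 24 h exposure in CHO-K1 ARE-luciferase cells; values reflect luminescence induction over vehicle.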
Sequence of Agonist Androgen Response Element (ARE), AR (gene 367) (P10275 whole entry, looked up, the tested form may be a part): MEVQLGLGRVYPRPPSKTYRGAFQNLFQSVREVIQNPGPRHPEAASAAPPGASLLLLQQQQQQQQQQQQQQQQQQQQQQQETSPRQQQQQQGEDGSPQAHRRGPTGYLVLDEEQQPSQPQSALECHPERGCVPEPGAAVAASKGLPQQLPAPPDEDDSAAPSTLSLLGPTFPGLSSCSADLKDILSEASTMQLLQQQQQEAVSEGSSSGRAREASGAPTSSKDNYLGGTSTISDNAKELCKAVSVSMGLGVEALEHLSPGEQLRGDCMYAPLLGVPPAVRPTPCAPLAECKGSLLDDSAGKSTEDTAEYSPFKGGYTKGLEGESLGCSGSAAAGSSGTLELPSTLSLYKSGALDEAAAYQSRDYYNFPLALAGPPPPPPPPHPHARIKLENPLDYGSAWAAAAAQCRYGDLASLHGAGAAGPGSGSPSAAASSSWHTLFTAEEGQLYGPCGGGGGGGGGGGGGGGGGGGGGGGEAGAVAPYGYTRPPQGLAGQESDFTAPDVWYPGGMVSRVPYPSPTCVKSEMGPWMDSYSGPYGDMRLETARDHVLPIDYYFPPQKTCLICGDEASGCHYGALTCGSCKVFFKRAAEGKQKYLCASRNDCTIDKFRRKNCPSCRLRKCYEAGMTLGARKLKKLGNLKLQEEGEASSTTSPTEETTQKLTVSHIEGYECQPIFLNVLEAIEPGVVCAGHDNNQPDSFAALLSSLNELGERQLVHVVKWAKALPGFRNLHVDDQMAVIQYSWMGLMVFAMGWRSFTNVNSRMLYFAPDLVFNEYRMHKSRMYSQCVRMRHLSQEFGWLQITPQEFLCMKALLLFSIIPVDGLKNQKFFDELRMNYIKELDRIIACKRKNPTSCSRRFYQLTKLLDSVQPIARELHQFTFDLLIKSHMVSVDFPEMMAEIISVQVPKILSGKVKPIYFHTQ
The target in assay [2] is Estrogen receptor beta (Homo sapiens) (UniProt Q92731). Nature of the assay: OT_ER_ERbERb_1440: Odyssey Thera (OT) 24-hour HEK293T Protein-Complementation Assay for Estrogen Receptor-beta/-beta Homodimer (AID 2283380).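 Also: fluorescence gain from ER beta LBD homodimer complementation read by laser scanning cytometry; scored as signal increase over DMSO baseline for both agonists and antagonists.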 The procedure, abridged: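 Fluorescence increase, nuclear for agonists or whole-cell for antagonists, relative to DMSO vehicle, quantified by laser scanning cytometer after fixation and Draq5 staining. Readout from 24 h treatment of HEK293T cells carrying complementation-paired ER beta LBD (aa 310-547).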
Sequence of Estrogen receptor beta (Homo sapiens) (Q92731 whole entry, looked up, the tested form may be a part): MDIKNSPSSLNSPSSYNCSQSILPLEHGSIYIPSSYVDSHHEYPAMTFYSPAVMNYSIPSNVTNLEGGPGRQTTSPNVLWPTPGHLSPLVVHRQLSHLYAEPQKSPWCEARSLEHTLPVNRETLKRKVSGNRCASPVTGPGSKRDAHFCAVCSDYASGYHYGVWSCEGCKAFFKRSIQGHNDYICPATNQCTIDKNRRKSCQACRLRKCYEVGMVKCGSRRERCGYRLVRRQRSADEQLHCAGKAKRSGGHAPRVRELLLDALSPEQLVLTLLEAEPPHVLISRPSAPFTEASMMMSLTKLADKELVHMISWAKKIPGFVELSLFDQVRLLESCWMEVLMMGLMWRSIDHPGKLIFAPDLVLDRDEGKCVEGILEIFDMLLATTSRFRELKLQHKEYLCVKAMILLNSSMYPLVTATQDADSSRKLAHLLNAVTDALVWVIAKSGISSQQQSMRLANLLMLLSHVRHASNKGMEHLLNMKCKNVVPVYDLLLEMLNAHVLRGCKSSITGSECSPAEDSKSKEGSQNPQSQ

Assay [3] concerns the target Bile acid receptor (Homo sapiens) (UniProt Q96RI1). Nature of the assay: OT_FXR_FXRSRC1_0480: Odyssey Thera (OT) 8-hour HEK293T Protein-Complementation Assay for Farnesoid X receptor/SRC-1 Co-activator (AID 2283383). A digest of the protocol: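 HEK293T cells expressing FXR and SRC-1 fused to reporter fragments were dosed with compound for 8 h; fluorescence from the reconstituted reporter marked co-activator recruitment. Gain of signal was fitted against the DMSO baseline.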

For assay [4] the target is unchanged. Put plainly: OT_FXR_FXRSRC1_1440: Odyssey Thera (OT) 24-hour HEK293T Protein-Complementation Assay for Farnesoid X receptor/SRC-1 Co-activator (AID 2283384). A digest of the protocol: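 HEK293T cells were dosed with compound and read 24 h later by fluorescence intensity from protein-fragment complementation reporting FXR/SRC-1 co-activator interaction. Gain of signal was fitted relative to DMSO negative control as baseline.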

Assay [5] has as its target Retinoic acid receptor RXR-alpha (Homo sapiens) (UniProt P19793). Put plainly: OT_NURR1_NURR1RXRa_0480: Odyssey Thera (OT) 8-hour HEK293T Protein Complementation Assay for Nurr1/retinoid X receptor (RXR) (AID 2283385). A digest of the protocol: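 HEK293T cells expressing Nurr1 and RXRα fused to reporter fragments were dosed with compound for 8 hours. Complex formation was read as fluorescence intensity and analysed as gain of signal against DMSO as baseline.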

For assay [6] the target is unchanged. Nature of the assay: OT_NURR1_NURR1RXRa_1440: Odyssey Thera (OT) 24-hour HEK293T Protein Complementation Assay for Nurr1/retinoid X receptor (RXR) (AID 2283386). The procedure, abridged:
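HEK293T cells were dosed with compound and read 24 h later by fluorescence intensity in a protein-fragment complementation format, where Nurr1–RXRα interaction reconstitutes a split reporter. Activity was fitted as gain of signal relative to DMSO baseline.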

Assay [7] has as its target Peroxisome proliferator-activated receptor gamma (Homo sapiens) (UniProt P37231). Nature of the assay: OT_PPARg_PPARgSRC1_0480: Odyssey Thera (OT) 8-hour Protein-Complementation Assay for Peroxisome Proliferator-activated Receptor Gamma / SRC-1 Co-activator (AID 2283387).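 Also: nuclear to cytoplasmic split Venus YFP fluorescence ratio reporting PPARg SRC-1 interaction.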 A digest of the protocol:
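Split-YFP (IFP1/IFP2) PPARg/SRC-1 reporter, HEK293T, 37 °C, 5% CO2; 8 h compound; formaldehyde fix + Draq5; high-content imaging, N/C ratio, ≥350 cells/image, positive direction vs DMSO.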

For assay [8], the target named is human Norepinephrine Transporter (NET), SLC6A2 (gene 6530) (UniProt P23975). Nature of the assay: NVS_TR_hNET: NovaScreen (NVS) Transporter Assay for human Norepinephrine Transporter (NET) (AID 2283377).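 Also: cell-free membrane protein extracted from CHO cells expressing human NET.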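 As to AC50: displacement of radioligand from human NET seen as loss of scintillation signal.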 A digest of the protocol:
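Scintillation counts of filter-retained radioligand served as the readout, taken 1 h post-dosing in a cell-free CHO-derived system. Test chemicals ran first at 25 uM in duplicate; confirmed hits were retested across concentrations.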

Assay [9] has as its target Estrogen receptor (Homo sapiens) (UniProt P03372). Put plainly: OT_ERa_GFPERaERE_0480: Odyssey Thera (OT) 8-hour HeLa Transcription Induction Assay for Estrogen Receptor (AID 2283381; active = hit-call score of the fitted dose curve at least 0.9, where 1 is the maximum; inactive = score below 0.9). A digest of the protocol:
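HeLa cells dosed with compound and imaged by fluorescence microscopy at 8 h; GFP induction from an ERE reporter quantified by high-content image analysis and fitted as gain of signal against DMSO baseline.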

Assay [10] shares this target. Put plainly: OT_ERa_GFPERaERE_0120: Odyssey Thera (OT) 2-hour HeLa Transcription Induction Assay for Estrogen Receptor (AID 2283382). A digest of the protocol:
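HeLa cells were dosed with test chemical and read 2 hours later for GFP-ERα/ERE-linked fluorescent protein induction by fluorescence microscopy. Gain-of-signal was fitted relative to DMSO baseline, quantified by high content image analysis.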

Sequence of Peroxisome proliferator-activated receptor gamma (Homo sapiens) (P37231 whole entry, looked up): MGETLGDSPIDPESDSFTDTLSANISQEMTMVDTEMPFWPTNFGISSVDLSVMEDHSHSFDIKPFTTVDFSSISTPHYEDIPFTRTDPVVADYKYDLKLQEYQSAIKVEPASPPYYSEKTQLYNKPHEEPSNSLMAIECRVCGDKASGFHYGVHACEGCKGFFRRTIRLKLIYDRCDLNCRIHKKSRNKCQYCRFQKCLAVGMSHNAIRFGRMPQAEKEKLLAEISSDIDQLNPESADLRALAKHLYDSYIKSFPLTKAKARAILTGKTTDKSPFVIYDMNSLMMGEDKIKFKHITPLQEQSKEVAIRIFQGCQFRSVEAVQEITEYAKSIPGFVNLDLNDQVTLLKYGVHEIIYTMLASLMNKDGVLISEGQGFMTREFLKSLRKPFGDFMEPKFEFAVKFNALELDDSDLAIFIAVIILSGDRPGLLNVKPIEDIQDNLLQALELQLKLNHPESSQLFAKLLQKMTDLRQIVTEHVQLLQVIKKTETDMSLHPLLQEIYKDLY
Sequence of Estrogen receptor (Homo sapiens) (P03372 whole entry, looked up): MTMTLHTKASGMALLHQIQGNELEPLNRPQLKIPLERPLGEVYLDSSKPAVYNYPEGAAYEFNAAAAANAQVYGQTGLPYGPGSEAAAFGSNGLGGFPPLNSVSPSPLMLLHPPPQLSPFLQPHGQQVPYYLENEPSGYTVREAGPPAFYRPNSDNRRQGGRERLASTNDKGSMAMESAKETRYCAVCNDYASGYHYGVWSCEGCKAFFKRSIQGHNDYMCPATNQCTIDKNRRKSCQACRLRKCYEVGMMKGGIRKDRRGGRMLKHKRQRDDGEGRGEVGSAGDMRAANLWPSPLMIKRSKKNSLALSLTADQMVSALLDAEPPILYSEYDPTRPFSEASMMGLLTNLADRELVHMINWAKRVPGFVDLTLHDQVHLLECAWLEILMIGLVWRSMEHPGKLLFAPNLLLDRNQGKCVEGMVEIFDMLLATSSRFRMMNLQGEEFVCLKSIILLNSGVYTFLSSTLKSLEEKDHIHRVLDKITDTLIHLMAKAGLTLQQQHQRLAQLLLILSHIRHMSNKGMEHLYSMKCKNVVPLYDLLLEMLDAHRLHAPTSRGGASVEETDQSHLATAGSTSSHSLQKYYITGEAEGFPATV
Sequence of Bile acid receptor (Homo sapiens) (Q96RI1 whole entry, looked up, the tested form may be a part): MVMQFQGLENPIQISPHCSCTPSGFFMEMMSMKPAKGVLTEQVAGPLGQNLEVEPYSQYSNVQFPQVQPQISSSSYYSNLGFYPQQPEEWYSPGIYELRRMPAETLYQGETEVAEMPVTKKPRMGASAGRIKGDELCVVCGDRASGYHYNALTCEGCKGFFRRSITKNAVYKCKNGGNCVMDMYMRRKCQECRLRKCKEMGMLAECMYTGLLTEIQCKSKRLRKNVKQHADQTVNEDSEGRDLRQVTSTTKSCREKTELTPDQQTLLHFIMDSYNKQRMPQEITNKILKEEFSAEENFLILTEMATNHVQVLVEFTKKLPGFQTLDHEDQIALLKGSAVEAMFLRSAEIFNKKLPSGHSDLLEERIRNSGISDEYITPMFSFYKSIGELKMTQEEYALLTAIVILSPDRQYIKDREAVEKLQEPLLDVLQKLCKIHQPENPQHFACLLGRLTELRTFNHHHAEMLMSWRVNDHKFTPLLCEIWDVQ
Sequence of human Norepinephrine Transporter (NET), SLC6A2 (gene 6530) (P23975 whole entry, looked up): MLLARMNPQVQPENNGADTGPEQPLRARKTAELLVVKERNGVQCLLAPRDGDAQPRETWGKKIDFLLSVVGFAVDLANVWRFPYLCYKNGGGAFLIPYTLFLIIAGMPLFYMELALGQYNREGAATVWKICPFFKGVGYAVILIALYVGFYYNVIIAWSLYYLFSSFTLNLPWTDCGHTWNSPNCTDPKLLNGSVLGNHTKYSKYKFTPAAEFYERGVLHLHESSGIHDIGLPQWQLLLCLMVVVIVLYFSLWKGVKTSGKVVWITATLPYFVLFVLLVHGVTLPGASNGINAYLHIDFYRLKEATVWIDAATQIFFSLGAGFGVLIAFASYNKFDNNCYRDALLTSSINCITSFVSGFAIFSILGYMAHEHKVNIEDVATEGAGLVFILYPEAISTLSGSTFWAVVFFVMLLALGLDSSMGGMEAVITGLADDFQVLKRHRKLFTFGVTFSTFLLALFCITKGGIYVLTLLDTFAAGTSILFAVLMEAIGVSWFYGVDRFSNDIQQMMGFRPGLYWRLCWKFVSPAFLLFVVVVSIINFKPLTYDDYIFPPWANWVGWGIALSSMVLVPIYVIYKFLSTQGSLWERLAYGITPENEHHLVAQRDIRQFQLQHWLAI
Sequence of Retinoic acid receptor RXR-alpha (Homo sapiens) (P19793 whole entry, looked up, the tested form may be a part): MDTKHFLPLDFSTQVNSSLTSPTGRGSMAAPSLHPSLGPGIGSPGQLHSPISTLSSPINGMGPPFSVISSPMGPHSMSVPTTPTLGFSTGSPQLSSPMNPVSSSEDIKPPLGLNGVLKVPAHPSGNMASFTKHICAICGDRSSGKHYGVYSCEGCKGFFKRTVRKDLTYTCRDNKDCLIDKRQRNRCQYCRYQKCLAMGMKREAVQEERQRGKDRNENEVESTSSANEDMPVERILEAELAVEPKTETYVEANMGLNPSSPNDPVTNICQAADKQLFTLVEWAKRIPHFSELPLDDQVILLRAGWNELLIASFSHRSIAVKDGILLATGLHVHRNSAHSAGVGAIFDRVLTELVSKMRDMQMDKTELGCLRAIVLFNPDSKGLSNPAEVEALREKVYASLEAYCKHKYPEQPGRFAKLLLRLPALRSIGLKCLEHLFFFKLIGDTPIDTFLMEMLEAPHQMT

With `CCCCOC(=O)c1ccccc1C(=O)O`, the result in assay [1], in [2], in assay [3], in [4], in assay [5] and in assay [6] was inactive. Moreover, the outcome in assay [7] was inactive.

For the compound `CSC1=N[C@@](C)(c2ccccc2)C(=O)N1Nc1ccccc1`, the outcome in [2], in assay [5], in assay [6] and in assay [7] was inactive. The half-maximal activity concentration (AC50) in assay [3] is 44.8 µM (active); in assay [4], 50 µM (active).

Take `Cc1cc(C2CC2)nc(Nc2ccccc2)n1`: the results for the AC50 in assay [8], in [2] and in assay [3] were 3.82 µM (active), 50 µM (active) and 20.4 µM (active), respectively. The compound was classed as inactive in assay [9], in assay [10], in [4], in assay [5], in [6] and in [7].

Turning to `CCCCSP(=O)(SCCCC)SCCCC`, the call in [2], in [4], in [5], in assay [6] and in assay [7] was inactive. The values for the half-maximal activity concentration (AC50) in assay [3] and in assay [5] were 36.9 µM (active) and 68.9 µM (active), respectively.

Regarding `CNC(=O)ON=C(SC)C(=O)N(C)C`, the outcome in assay [1], in assay [2], in [9], in assay [10], in [5] and in assay [6] was inactive. Besides, the compound was called inactive in [7].

As for `CCCSP(=O)(OCC)Oc1ccc(Br)cc1Cl` (stereo unspecified), the compound was called inactive in assay [2], in assay [4], in assay [5], in assay [6] and in assay [7]. The AC50 is 25 µM (active) in assay [3] and 44 µM (active) in [5].

For the compound `CCOP(=O)(NC(C)C)Oc1ccc(SC)c(C)c1` (stereo unspecified), the compound was called inactive in assay [1], in assay [2], in [5], in [6] and in [7]. Moreover, the results for the half-maximal activity concentration (AC50) in [3] and in [4] were 50 µM (active) and 8.5 µM (active), respectively.

For the compound `CCOC(=O)COc1cc(-c2nn(C)c(OC(F)F)c2Cl)c(F)cc1Cl`, the result in assay [1], in assay [5], in [6] and in assay [7] was inactive.

With `C[N+]1(C)CCCCC1`, the result in assay [1], in assay [2], in [5], in [6] and in assay [7] was inactive.

`Cc1nn(-c2cc(NS(C)(=O)=O)c(Cl)cc2Cl)c(=O)n1C(F)F`: the compound was classed as inactive in assay [1], in [2], in [6] and in assay [7].

`COP(=O)(OC)SCn1c(=O)oc2cc(Cl)cnc21`: the compound was called inactive in assay [1], in assay [9], in assay [10], in [5] and in [7].

For the compound `CCCOc1nn(C(=O)NS(=O)(=O)c2ccccc2C(=O)OC)c(=O)n1C`, the compound was called inactive in [1], in assay [5], in assay [6] and in assay [7].

With `CC(COc1ccc(Oc2ccccc2)cc1)Oc1ccccn1` (stereo unspecified), the compound was classed as inactive in assay [2], in assay [5], in [6] and in assay [7]. For the same compound, the figures for the AC50 in [3], in assay [4] and in assay [5] were 43 µM (active), 7.29 µM (active) and 63.2 µM (active), respectively.

As to `CCc1cccc(CC)c1N(COC)C(=O)CCl`, the compound was classed as inactive in [2], in [9], in assay [10], in assay [3], in assay [4] and in assay [5]. Also, the call in assay [7] was inactive. Also, the AC50 in assay [6] was 0.714 µM (active).

With `CSc1nc(NC(C)C)nc(NC(C)C)n1`, the compound was called inactive in assay [2], in assay [9], in assay [10], in assay [5], in assay [6] and in assay [7].

As to `CCCCOC(=O)[C@@H](C)Oc1ccc(Oc2ccc(C#N)cc2F)cc1`, the call in assay [2], in assay [9], in assay [10], in assay [5], in [6] and in [7] was inactive. The AC50 in assay [5] is 13.5 µM (active).

Regarding `CNc1cnn(-c2cccc(C(F)(F)F)c2)c(=O)c1Cl`, the result in assay [2], in assay [3], in assay [4], in [5], in [6] and in assay [7] was inactive.

In the case of `CC(Oc1cccc(Cl)c1)C(=O)O` (stereo unspecified), the result in [8], in assay [2], in assay [3], in [4], in assay [5] and in assay [6] was inactive. Besides, the compound was called inactive in assay [7].

On to `CC(C)=CC1C(C(=O)OCN2C(=O)C3=C(CCCC3)C2=O)C1(C)C` (stereo unspecified), for which the compound was classed as inactive in assay [1], in [5], in assay [6] and in assay [7].

Regarding `C[Si](Cn1cncn1)(c1ccc(F)cc1)c1ccc(F)cc1`, the values for the AC50 in assay [8] and in assay [3] were 2.86 µM (active) and 13 µM (active), respectively. The result in assay [2], in [4], in assay [5], in [6] and in assay [7] was inactive.

As for `CC(C)N(C(=O)SCC(Cl)=C(Cl)Cl)C(C)C`, the compound was classed as inactive in assay [2] and in [6]. The concentration at half-maximal activity (AC50) in assay [3] was 21.9 µM (active); in assay [4], 80.5 µM (active); in [5], 74.3 µM (active) and 85 µM (active); in [6] it was 77.9 µM (active).

As for `COc1cccc(C(=O)NN(C(=O)c2cc(C)cc(C)c2)C(C)(C)C)c1C`, the call in [2], in assay [5], in assay [6] and in assay [7] was inactive. Also, the AC50 was 14.7 µM (active) in assay [3] and 27 µM (active) in assay [4].

In the case of `C#CCC1=C(C)C(OC(=O)C2C(C=C(C)C)C2(C)C)CC1=O` (stereo unspecified), the result in assay [2], in assay [5], in assay [6] and in assay [7] was inactive. Also, the half-maximal activity concentration (AC50) in [3] is 33 µM (active); in assay [4], 49.8 µM (active); in assay [5], 66.7 µM (active); in [6], 79.6 µM (active).

With `CC[C@H](C)[C@H]1O[C@]2(C=C[C@@H]1C)C[C@@H]1C[C@@H](C/C=C(\C)[C@@H](O[C@H]3C[C@H](OC)[C@@H](O[C@H]4C[C@H](OC)[C@@H](NC)[C@H](C)O4)[C@H](C)O3)[C@@H](C)/C=C/C=C3\CO[C@@H]4[C@H](O)C(C)=C[C@@H](C(=O)O1)[C@]34O)O2`, the AC50 in assay [8] is 5.29 µM (active); in assay [9], 17.9 µM (active). Besides, the outcome in assay [10], in [6] and in assay [7] was inactive.

Turning to `CCC(CC)Nc1c([N+](=O)[O-])cc(C)c(C)c1[N+](=O)[O-]`, the AC50 is 13.5 µM (active) in assay [2], 43.3 µM (active) in [3], 71.7 µM (active) in [4] and 82.1 µM (active) in assay [6]. In addition, the compound was classed as inactive in [5], in assay [6] and in assay [7].
